# Source: PubChem BioAssay (Tox21)
# Calls of active or inactive are those of the source. Calls come from the whole dose curve; as a rule, active = well fitted curve in the direction sought with a large enough effect in the repeat runs; inconclusive = weak or mixed curves; inactive = flat fitted curve, though single readings scatter.
# Experiment: qHTS assay to test for compound auto fluorescence at 535 nm (green) in HEK293 cells (AID 720680)
# Conditions: green autofluorescence 485/535 nm; series mostly up to 91.3 µM; fluorescence, % of fluorescein: at the top concentration
# % is set by controls: 0 for no effect and ±100 for the full control effect.
row,SMILES,"fluorescence, % of fluorescein"
1,CC(C)(CCl)c1ccccc1,0.0673% (inactive)
2,CCC(C(=O)OCCN(CC)CC)c1ccccc1 (centres undefined),0.0558% [at 46 µM] (inactive)
3,CCOC(=O)c1ccccc1C,-0.0173% (inactive)
4,CC1CC(=O)NN=C1c1ccc(NCC(C)(C)NCC(O)COc2cc(Cl)ccc2C#N)cc1 (centres undefined),0.0431% [at 46 µM] (inactive)
5,CC[C@@H]([C@H](C)O)n1ncn(-c2ccc(N3CCN(c4ccc(OC[C@@H]5CO[C@@](Cn6cncn6)(c6ccc(F)cc6F)C5)cc4)CC3)cc2)c1=O,0.0473% [at 46 µM] (inactive)
6,CCn1nc(C)c2c1C(=O)NCC(c1ccc(O)cc1)=N2,-0.0182% (inactive)
7,CCn1cc(C(=O)O)c(=O)c2cc(F)c(N3CCNCC3)nc21,-0.0016% [at 18.6 µM] (inactive)
8,Fc1c(F)c(F)c(Br)c(F)c1F,0.0055% (inactive)
9,CCC(C)(C)C1CCC(O)CC1 (centres undefined),0.0336% (inactive)
10,CC(C)OCC1CO1 (centres undefined),-0.0335% (inactive)
11,c1cnc2c(n1)CCCC2,-0.112% (inactive)
12,COC(=O)Nc1nc2ccc(C(=O)c3cccs3)cc2[nH]1,-0.0317% [at 46 µM] (inactive)
13,O=C(Nc1ccc([N+](=O)[O-])cc1)Nc1ccc([N+](=O)[O-])cc1,-0.0171% [at 46 µM] (inactive)

# Experiment: qHTS assay to test for compound auto fluorescence at 460 nm (blue) in HEK293 cell free culture (AID 720681); note: potency is the fitted concentration of half-maximal effect
# Conditions: cell-free medium, autofluorescence 405/460 nm (blue); series mostly up to 91.3 µM; fluorescence, % of fluorescent control: at the top concentration
# Procedure, shortened: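 Test compounds were pinned into cell-free culture medium (DMEM with 10% FBS) and fluorescence was read directly at Ex/Em 405/460 nm. Signals were expressed as fluorescence equivalents of triamterene, with DMSO vehicle as control.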
SMILES,"fluorescence, % of fluorescent control",Potency
C/C=C/C=C/CCCCCCCO,0.0185% (inactive),
Cc1cc(OI)c(C(C)C)cc1-c1cc(C(C)C)c(OI)cc1C,0.0208% [at 46 µM] (inactive),
CCCCN(CCCC)CCCOC(=O)c1ccc(N)cc1,-0.0006% [at 18.6 µM] (inactive),
CCCCC1C(=O)N(c2ccccc2)N(c2ccc(O)cc2)C1=O (centres undefined),-0.0788% [at 18.6 µM] (inactive),
CC(C)(C)CC(C)(C)c1ccc(OCCO)cc1,,inactive
CC(C)(C)C(=O)O,-0.01% (inactive),
CCCCC/C(=C\c1ccccc1)CO,-0.0075% [at 95.7 µM] (inactive),
C[N+]1(C)CCC(=C(c2ccccc2)c2ccccc2)CC1,-0.269% [at 18.6 µM] (inactive),
CO[C@H]1C=CO[C@@]2(C)Oc3c(C)c(O)c4c(O)c(c5c(c4c3C2=O)=NC2(CCN(CC(C)C)CC2)N=5)NC(=O)/C(C)=C\C=C/[C@H](C)[C@H](O)[C@@H](C)[C@@H](O)[C@@H](C)[C@H](OC(C)=O)[C@@H]1C,,inactive
CCC(C)=O,-0.181% (inactive),
C[N+](C)(C)CCOC(N)=O,-0.0138% [at 46 µM] (inactive),
CN1CCN(CCCN2c3ccccc3Sc3ccc(S(=O)(=O)N(C)C)cc32)CC1,0.0966% [at 18.6 µM] (inactive),
CCCCCC=CCC=CCCCCCCCC(=O)OCC,-0.0216% [at 46 µM] (inactive),
Cc1cc(O)c(C(C)C)cc1Cl,,inactive
CCC(Cc1ccccc1)(C(=O)c1ccc(N2CCOCC2)cc1)N(C)C (centres undefined),-0.0941% (inactive),
CCOC(=O)[C@@H](C)Oc1ccc(Oc2nc3ccc(Cl)cc3o2)cc1,-0.0731% (inactive),
CC(=O)[C@H]1CC[C@H]2[C@@H]3C[C@H](C)C4=CC(=O)CC[C@]4(C)[C@H]3[C@@H](O)C[C@]12C,-0.0076% [at 18.6 µM] (inactive),
CNCCCC1c2ccccc2C=Cc2ccccc21,0.01% [at 18.6 µM] (inactive),
CCc1c2c(nc3ccc(OC(=O)N4CCC(N5CCCCC5)CC4)cc13)-c1cc3c(c(=O)n1C2)COC(=O)[C@]3(O)CC,,12.6 µM (active)

SMILES,"fluorescence, % of fluorescent control",Potency
CC(=O)CC(c1ccc([N+](=O)[O-])cc1)c1c(O)c2ccccc2oc1=O (centres undefined),-0.0081% [at 18.6 µM] (inactive),
CC(C)(CCl)c1ccccc1,-0.0313% (inactive),
CCC(C(=O)OCCN(CC)CC)c1ccccc1 (centres undefined),0.052% [at 46 µM] (inactive),
CCOC(=O)c1ccccc1C,-0.0578% (inactive),
CC1CC(=O)NN=C1c1ccc(NCC(C)(C)NCC(O)COc2cc(Cl)ccc2C#N)cc1 (centres undefined),0.119% [at 46 µM] (inactive),
CC[C@@H]([C@H](C)O)n1ncn(-c2ccc(N3CCN(c4ccc(OC[C@@H]5CO[C@@](Cn6cncn6)(c6ccc(F)cc6F)C5)cc4)CC3)cc2)c1=O,-0.0123% [at 46 µM] (inactive),
CCn1nc(C)c2c1C(=O)NCC(c1ccc(O)cc1)=N2,0.986% (inactive),
CCn1cc(C(=O)O)c(=O)c2cc(F)c(N3CCNCC3)nc21,-0.0171% [at 18.6 µM] (inactive),
CNC(=S)NC,-0.0138% (inactive),
CCCCOC(=O)CCS,0.0597% (inactive),
Fc1c(F)c(F)c(Br)c(F)c1F,-0.0826% (inactive),
N#C/C(=C1\SCC(c2ccccc2Cl)S1)n1ccnc1 (centres undefined),0.0135% [at 46 µM] (inactive),
CCC(C)(C)C1CCC(O)CC1 (centres undefined),-0.166% (inactive),
O=S(=O)(c1ccccc1)c1ccc(Cl)cc1,0.078% (inactive),
CC(C)OCC1CO1 (centres undefined),-0.0476% (inactive),
c1cnc2c(n1)CCCC2,0.12% (inactive),
COC(=O)Nc1nc2ccc(C(=O)c3cccs3)cc2[nH]1,0.242% [at 46 µM] (inactive),
CCCCCCCCCCCC[N+](C)(C)CC(=O)[O-],-0.0213% (inactive),
O=C(Nc1ccc([N+](=O)[O-])cc1)Nc1ccc([N+](=O)[O-])cc1,0.0817% [at 46 µM] (inactive),

# Experiment: qHTS assay to test for compound auto fluorescence at 535 nm (green) in HEK293 cell free culture (AID 720682)
# Conditions: cell-free medium, green autofluorescence 485/535 nm, stronger effect = higher value; series mostly up to 91.3 µM; activity change: at the top concentration
# Procedure, shortened: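 Read-out: 485/535 nm fluorescence intensity, calibrated against fluorescein. Medium only (DMEM + 10% FBS, no cells); test compound or DMSO vehicle added by pintool before plate reading.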
SMILES,activity change,outcome
C/C=C/C=C/CCCCCCCO,-0.0224% (inactive),
Cc1cc(OI)c(C(C)C)cc1-c1cc(C(C)C)c(OI)cc1C,-0.121% [at 46 µM] (inactive),
CCCCN(CCCC)CCCOC(=O)c1ccc(N)cc1,-0.0464% [at 18.6 µM] (inactive),
CCCCC1C(=O)N(c2ccccc2)N(c2ccc(O)cc2)C1=O (centres undefined),-0.39% [at 18.6 µM] (inactive),
CC(C)(C)CC(C)(C)c1ccc(OCCO)cc1,,inactive
CC(C)(C)C(=O)O,0.0329% (inactive),
CCCCC/C(=C\c1ccccc1)CO,0.0648% [at 95.7 µM] (inactive),
C[N+]1(C)CCC(=C(c2ccccc2)c2ccccc2)CC1,-0.0334% [at 18.6 µM] (inactive),
CO[C@H]1C=CO[C@@]2(C)Oc3c(C)c(O)c4c(O)c(c5c(c4c3C2=O)=NC2(CCN(CC(C)C)CC2)N=5)NC(=O)/C(C)=C\C=C/[C@H](C)[C@H](O)[C@@H](C)[C@@H](O)[C@@H](C)[C@H](OC(C)=O)[C@@H]1C,,inactive
CCC(C)=O,0.0096% (inactive),
C[N+](C)(C)CCOC(N)=O,-0.0044% [at 46 µM] (inactive),
CN1CCN(CCCN2c3ccccc3Sc3ccc(S(=O)(=O)N(C)C)cc32)CC1,0.0013% [at 18.6 µM] (inactive),
CCCCCC=CCC=CCCCCCCCC(=O)OCC,0.055% [at 46 µM] (inactive),
Cc1cc(O)c(C(C)C)cc1Cl,,inactive
CCC(Cc1ccccc1)(C(=O)c1ccc(N2CCOCC2)cc1)N(C)C (centres undefined),0.125% (inactive),
CCOC(=O)[C@@H](C)Oc1ccc(Oc2nc3ccc(Cl)cc3o2)cc1,0.0275% (inactive),
CC(=O)[C@H]1CC[C@H]2[C@@H]3C[C@H](C)C4=CC(=O)CC[C@]4(C)[C@H]3[C@@H](O)C[C@]12C,-0.0137% [at 18.6 µM] (inactive),
CNCCCC1c2ccccc2C=Cc2ccccc21,0.0344% [at 18.6 µM] (inactive),
CCc1c2c(nc3ccc(OC(=O)N4CCC(N5CCCCC5)CC4)cc13)-c1cc3c(c(=O)n1C2)COC(=O)[C@]3(O)CC,-0.0295% [at 46 µM] (inactive),

SMILES,activity change,outcome
CC(=O)CC(c1ccc([N+](=O)[O-])cc1)c1c(O)c2ccccc2oc1=O (centres undefined),0.0438% [at 18.6 µM] (inactive),
CC(C)(CCl)c1ccccc1,0.069% (inactive),
CCC(C(=O)OCCN(CC)CC)c1ccccc1 (centres undefined),0.12% [at 46 µM] (inactive),
CCOC(=O)c1ccccc1C,-0.0157% (inactive),
CC1CC(=O)NN=C1c1ccc(NCC(C)(C)NCC(O)COc2cc(Cl)ccc2C#N)cc1 (centres undefined),-0.0891% [at 46 µM] (inactive),
CC[C@@H]([C@H](C)O)n1ncn(-c2ccc(N3CCN(c4ccc(OC[C@@H]5CO[C@@](Cn6cncn6)(c6ccc(F)cc6F)C5)cc4)CC3)cc2)c1=O,0.0298% [at 46 µM] (inactive),
CCn1nc(C)c2c1C(=O)NCC(c1ccc(O)cc1)=N2,0.0264% (inactive),
CCn1cc(C(=O)O)c(=O)c2cc(F)c(N3CCNCC3)nc21,0.0215% [at 18.6 µM] (inactive),
CNC(=S)NC,0.092% (inactive),
CCCCOC(=O)CCS,0.0451% (inactive),
Fc1c(F)c(F)c(Br)c(F)c1F,-0.0083% (inactive),
N#C/C(=C1\SCC(c2ccccc2Cl)S1)n1ccnc1 (centres undefined),0.0555% [at 46 µM] (inactive),
CCC(C)(C)C1CCC(O)CC1 (centres undefined),-0.0908% (inactive),
O=S(=O)(c1ccccc1)c1ccc(Cl)cc1,0.072% (inactive),
CC(C)OCC1CO1 (centres undefined),-0.104% (inactive),
c1cnc2c(n1)CCCC2,-0.0064% (inactive),
COC(=O)Nc1nc2ccc(C(=O)c3cccs3)cc2[nH]1,0.0257% [at 46 µM] (inactive),
CCCCCCCCCCCC[N+](C)(C)CC(=O)[O-],0.0041% (inactive),
O=C(Nc1ccc([N+](=O)[O-])cc1)Nc1ccc([N+](=O)[O-])cc1,0.0187% [at 46 µM] (inactive),
